# Rows were chosen to be rich in hits. Some 3.8% of all compounds tested hit in one or more screens of this group.
# PAFAH1B3 FP inh: PAFAH1B3 enzyme inhibitors, primary screen, biochemical, fluorescence polarization, human; Platelet-activating factor acetylhydrolase IB subunit alpha1 (Homo sapiens), Q15102; recombinant PAFAH1B3, FP-rhodamine probe; inhibition, % at 3.39 µM; hit rate 0.28% among 340,000; AID 492972, 2010;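 active = inhibition above the screen-wide average of all tested compounds plus 3 SD, cut at about 25% in these data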
# PfM18AAP inh: PfM18AAP inhibitors, malaria aminopeptidase, primary screen, biochemical, QFRET, recombinant enzyme. M18 aspartyl aminopeptidase (Plasmodium falciparum 3D7). H-Glu-NHMec fluorogenic cleavage. hit rate 1.2% among 290,000. inhibition, % at 7.35 µM;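 active = inhibition above the campaign mean inhibition over all tested compounds plus 3 SD, cut at about 28% in these data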
# PAFAH2 inh: PAFAH2 enzyme inhibitors, primary screen, biochemical, fluorescence polarization, human | Platelet-activating factor acetylhydrolase 2, cytoplasmic (Homo sapiens), Q99487 | recombinant PAFAH2, FP-rhodamine activity probe | inhibition, % at 3.39 µM | hit rate 0.99% among 340,000;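 active = inhibition above the mean over all tested compounds plus 3 SD, cut at about 30% in these data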;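 note: inhibitors block probe labeling of enzyme so polarization drops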
# PAFAH1B2 FP inh: PAFAH1B2 enzyme inhibitors, primary screen, biochemical, fluorescence polarization, human; Platelet-activating factor acetylhydrolase IB subunit alpha2 (Homo sapiens), P68402; inhibition, % at 3.39 µM; recombinant PAFAH1B2, FP-rhodamine activity probe; hit rate 1.2% among 340,000;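 active = inhibition above the mean of all tested compounds plus 3 SD, cut at about 24% in these data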
# pPAFAH FP inh: pPAFAH enzyme inhibitors, primary screen, biochemical, fluorescence polarization, human. Platelet-activating factor acetylhydrolase (Homo sapiens), Q13093. recombinant pPAFAH, FP-rhodamine probe fluorescence polarization. inhibition, % at 3.39 µM. hit rate 1.5% among 330,000;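 active = inhibition above the mean inhibition across the screen plus 3 SD, cut at about 25% in these data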;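 note: inhibitors block binding of the rhodamine activity-based probe so polarization drops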
# Target sequence (Q13093 whole entry, looked up): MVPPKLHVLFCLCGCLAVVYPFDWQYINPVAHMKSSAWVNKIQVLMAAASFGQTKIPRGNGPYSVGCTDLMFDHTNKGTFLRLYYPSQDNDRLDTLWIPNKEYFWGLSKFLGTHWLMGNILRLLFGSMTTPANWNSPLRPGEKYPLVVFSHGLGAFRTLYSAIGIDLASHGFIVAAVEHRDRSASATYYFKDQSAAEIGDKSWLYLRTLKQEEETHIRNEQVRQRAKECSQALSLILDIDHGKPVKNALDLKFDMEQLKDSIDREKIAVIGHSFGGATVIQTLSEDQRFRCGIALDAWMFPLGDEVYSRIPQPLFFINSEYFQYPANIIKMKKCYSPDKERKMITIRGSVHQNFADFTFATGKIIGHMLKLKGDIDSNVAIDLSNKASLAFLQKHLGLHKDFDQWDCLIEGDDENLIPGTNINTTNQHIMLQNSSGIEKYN
# Pemphigus Ab inh: inhibitors of pemphigus antibody binding to DSG3, primary screen, biochemical, bead-based, flow cytometry, scFv-GFP | hit rate 0.48% among 310,000 | binding (percent of control), % at 10 µM | DSG3-coupled beads, scFv-anti-DSG3-GFP binding; stronger effect = lower value | Desmoglein-3 (Homo sapiens), P32926;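 active = binding more than 3 SD below its plate's average and above zero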
# Hits are given with their value; – = inactive; ? = inconclusive; · = not tested or not shown.
SMILES,PAFAH1B3 FP inh,PfM18AAP inh,PAFAH2 inh,PAFAH1B2 FP inh,pPAFAH FP inh,Pemphigus Ab inh
CC(=O)N1N=C(c2ccc(C)cc2)OC1c1ccc(Br)cc1 (centres undefined),–,–,–,–,–,–
CCOC(=O)c1c(NC(=O)COC(=O)c2nc(Cl)ccc2Cl)sc2c1CCC2,–,–,–,–,–,–
O=C1CC(=O)N(Cc2cccs2)C(=O)N1,–,–,–,–,–,–
Cc1cc(C)c(C(=O)c2ccccc2)c(C)c1,–,·,–,–,·,–
Cc1ccc(-c2nc(SC(C)C(=O)NC3CC3)n[nH]2)cc1 (centres undefined),·,·,·,·,·,–
c1ccc(CSc2nnc(-c3ccco3)o2)cc1,–,–,–,–,–,–
O=C1CSC(=S)N1/N=C/C=C/c1ccccc1,–,54,–,–,–,–
Cc1noc(C)c1S(=O)(=O)N(C)C[C@H]1OCc2cnnn2CCCC(=O)N([C@H](C)CO)C[C@H]1C,·,·,·,·,·,–
O=C(O)c1cccc(S(=O)(=O)Nc2ccc3[nH]c(=O)[nH]c3c2)c1,–,–,–,–,–,–
Cc1ccc(O)c(C(=O)c2cnn(C(=O)COc3ccccc3C#N)c2)c1,·,–,·,·,–,·
Cc1csc(N=Nc2ccc(N(C)C)cc2)[n+]1[O-],·,·,·,·,·,–
CC(C)(C)c1ccc(C2C(C#N)=C(N)Oc3n[nH]c(-c4cccnc4)c32)cc1 (centres undefined),–,–,–,–,–,15
Cc1cnc(NC(=O)C2(c3ccccc3)CC2)s1,–,–,–,28.6,–,–
CSc1ccc(CCNC(=O)c2ccc(CS(=O)Cc3ccc(Cl)cc3)o2)cc1 (centres undefined),–,–,–,–,30,–
Cc1oc2cc(O)ccc2c(=O)c1Oc1ccccc1,–,–,–,–,–,–
COc1cccc(C(=O)OCC(=O)Nc2sc3c(c2C(N)=O)CCC3)c1O,–,·,–,–,28,–
Cc1ccc(NC(=O)c2csc(-c3ccccc3)c2C)cc1,–,–,–,–,·,-24
COC(=O)C1=C(C)N(C)C(=O)NC1c1cc2c(cc1[N+](=O)[O-])OCO2 (centres undefined),–,–,–,–,–,–
CCc1ccc(C(=O)Nc2ccc(S(=O)(=O)Nc3nc(C)cc(C)n3)cc2)o1,–,–,–,–,–,35
Cc1c(N=Cc2cc3c(cc2[N+](=O)[O-])OCO3)cccc1[N+](=O)[O-],–,·,–,–,49,·
O=C(Cc1ccccc1)NCC(=O)OCc1ccc([N+](=O)[O-])cc1,–,–,–,–,–,–
CCCCN(CCCNC(=O)C1CCN(S(=O)(=O)CC)CC1)c1ccccc1,–,–,–,–,28,–
CCCCC(=O)NC(c1ccco1)c1cc(Cl)c2cccnc2c1O (centres undefined),–,–,–,–,29,–
O=C1N[C@@H](Cc2c[nH]c3ccccc23)COC(=O)[C@@H](Cc2ccc(F)cc2)CC/C=C/C[C@@H]1CC(=O)N(CCO)Cc1ccccc1,–,·,–,33.6,–,–
COc1ccccc1NC(=O)COC(=O)CCC1CCCC1,–,·,–,–,29,–
SMILES,PAFAH1B3 FP inh,PfM18AAP inh,PAFAH2 inh,PAFAH1B2 FP inh,pPAFAH FP inh,Pemphigus Ab inh
O=C(N/N=C/c1c(O)ccc2ccccc12)c1cccc(C(F)(F)F)c1,–,–,–,–,30,–
CN1CCN(C2=C(Cl)C(=O)c3ccccc3C2=O)CC1,66,·,57,39,·,·
CCC(C)(C)n1nnnc1C(c1ccncc1)N1CCC(Cc2ccccc2)CC1 (centres undefined),–,–,–,–,26,–
O=c1onc(-c2ccccc2)n1Cc1ccc([N+](=O)[O-])cc1,·,·,·,·,·,–
N#Cc1ccccc1NC(=O)c1ccc2c(Cl)c3c(nc2c1)CCCC3,–,–,–,–,–,93
COc1ccc(NS(=O)(=O)c2ccc(O)c(C(=O)OCC(=O)NC(C)C3CC4CCC3C4)c2)cc1 (centres undefined),–,–,–,–,31,·
COc1ccc(OC)c(C(=O)c2ccc(C(=O)Nc3cccc4ccccc34)cc2)c1,–,–,–,–,–,–
Cc1cccc(OCc2nnc(SCC(=O)Nc3ncc(C)s3)o2)c1,–,31.4,–,–,–,–
CC1CC(C)(C)CC2(C1)NC(=O)N(CC(=O)Nc1cc(C(F)(F)F)ccc1N1CCCCC1)C2=O (centres undefined),–,·,–,–,·,–
CCC(c1n[nH]c(=S)n1-c1ccccc1)N(C)C (centres undefined),–,31,–,–,–,–
COc1cc2c(cc1OC)C(COc1ccc([N+](=O)[O-])cc1)N(C(C)=O)CC2 (centres undefined),–,–,–,–,–,–
Nc1nn(S(=O)(=O)c2ccccc2)cc1-c1ccc([N+](=O)[O-])cc1,–,–,–,32,–,–
CCN(CC)c1ccc(/C=N/N=C(N)N)c(O)c1,–,29,–,–,–,–
CCC(CO)Nc1ncnc2c1cnn2-c1ccc(Cl)cc1 (centres undefined),–,–,–,–,–,–
O=C1C=C(N2CCOCC2)c2cccc3cccc1c23,·,·,·,·,·,–
OC(CN1CC=C(/C=C/c2ccc(Br)cc2)CC1)c1ccccc1 (centres undefined),–,–,–,–,–,–
Cc1nc(SCc2ccc(Br)cc2)[nH]c(=O)c1C,–,–,–,74,34,?
O=C(CSc1ccccn1)C12CC3CC(CC(C3)C1)C2,–,–,–,26.4,–,–
Cc1nc2ccc(NC(=O)c3ccc(S(=O)(=O)N4CCOCC4)cc3)cc2s1,–,–,–,–,–,81
Cc1sc(NC(=O)c2sc3nc4c(C)cccc4cc3c2N)c(C#N)c1C,–,–,–,–,27,–
N#Cc1cc(Sc2ccccn2)c([N+](=O)[O-])cc1C#N,–,–,–,–,–,–
O=C1NC[C@@H](c2ccccc2)OC(=O)[C@@H](Cc2ccc(F)cc2)C/C=C\C[C@@H]1CC(=O)N(CCO)Cc1ccccc1,–,·,–,63.6,25.9,–
COc1ccc(-c2sc3ccc(N4CCOCC4)cc3c2C#CC(C)(C)O)cc1,–,·,–,–,–,·
O=C1c2ccccc2C(=O)N1CCCN1C(=O)c2ccccc2C1=O,–,·,–,–,·,-1.0
CNc1oc(/C=C/c2ccccc2)nc1C#N,–,34,–,–,–,·
CNc1nc(Nc2ccccc2)nc(OCC(F)(F)F)n1,–,–,–,–,–,–
C/C(=N\Nc1ccc(F)cc1F)c1cccs1,·,–,·,·,–,·

# Compound activity deposited in PubChem BioAssay by several laboratories.
